# Key:
# Experiment in all cases: DAPPL (digital affinity profiling via proximity ligation, sequencing); 10 mM Tris-HCl pH 7.5, 50 mM NaCl, 1 mM DTT, 4% glycerol, room temperature, 30 min; GST-TFs on glutathione beads, 16-mer random dsDNA library, 0.1% formaldehyde crosslink after washing; high values mean tight binding
# Conditions in all cases: protein: recombinant; tags: N-terminal GST; dsDNA, one strand shown
# [1] = target: T1, FEV (Homo sapiens, UniProt Q99581 1-238)
# T1 sequence: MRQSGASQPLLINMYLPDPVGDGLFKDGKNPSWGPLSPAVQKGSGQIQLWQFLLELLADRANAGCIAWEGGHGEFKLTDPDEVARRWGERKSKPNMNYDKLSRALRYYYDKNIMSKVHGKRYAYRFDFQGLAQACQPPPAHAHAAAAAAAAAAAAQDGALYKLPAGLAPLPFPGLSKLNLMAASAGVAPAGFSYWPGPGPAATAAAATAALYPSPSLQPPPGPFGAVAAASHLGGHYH
# How it was run: (§1)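 Yeast served to express human transcription factors as GST fusions, which were then captured on glutathione beads and labelled with DNA barcodes. Pooled with a tag-only sample, they were incubated with 200 nmole of a 16-mer random double-stranded DNA library for 30 min at room temperature in Tris/NaCl/DTT/glycerol buffer, washed, crosslinked with 0.1% formaldehyde, ligated by proximity, amplified by PCR and sequenced. Dividing each hexamer's read frequency for a factor by its frequency for the tag-only sample gives the binding signal.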
# [2] = target: ETV5 (Homo sapiens, UniProt P41161 1-510)
# How it was run: as §1
# [3] = target: T2, SPIC (Homo sapiens, UniProt Q8N5J4 1-248)
# T2 sequence: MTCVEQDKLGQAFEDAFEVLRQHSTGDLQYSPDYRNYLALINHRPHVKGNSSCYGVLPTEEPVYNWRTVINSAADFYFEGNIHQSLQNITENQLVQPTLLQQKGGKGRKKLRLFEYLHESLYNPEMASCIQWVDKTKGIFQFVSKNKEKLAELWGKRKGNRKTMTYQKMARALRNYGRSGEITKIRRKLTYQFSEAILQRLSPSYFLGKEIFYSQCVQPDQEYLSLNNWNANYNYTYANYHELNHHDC
# How it was run: as §1
# [4] = target: ELF4 (Homo sapiens, UniProt Q99607 1-663)
# How it was run: as §1
# [5] = target: T3, ELK4 (Homo sapiens, UniProt P28324-2 1-405)
# T3 sequence: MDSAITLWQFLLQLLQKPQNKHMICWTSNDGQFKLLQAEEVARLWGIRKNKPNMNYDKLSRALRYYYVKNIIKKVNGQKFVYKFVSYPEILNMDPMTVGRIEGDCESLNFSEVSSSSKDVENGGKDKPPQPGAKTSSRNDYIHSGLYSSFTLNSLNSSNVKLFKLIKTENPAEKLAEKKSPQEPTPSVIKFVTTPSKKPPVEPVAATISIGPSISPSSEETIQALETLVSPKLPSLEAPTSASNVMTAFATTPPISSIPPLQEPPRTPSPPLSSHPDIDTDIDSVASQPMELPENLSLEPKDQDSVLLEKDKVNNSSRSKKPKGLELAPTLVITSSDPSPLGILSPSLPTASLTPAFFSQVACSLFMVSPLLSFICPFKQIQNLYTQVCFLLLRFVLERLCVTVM
# How it was run: as §1
# [6] = target: T4, ETV2 (Homo sapiens, UniProt O00321 1-342)
# T4 sequence: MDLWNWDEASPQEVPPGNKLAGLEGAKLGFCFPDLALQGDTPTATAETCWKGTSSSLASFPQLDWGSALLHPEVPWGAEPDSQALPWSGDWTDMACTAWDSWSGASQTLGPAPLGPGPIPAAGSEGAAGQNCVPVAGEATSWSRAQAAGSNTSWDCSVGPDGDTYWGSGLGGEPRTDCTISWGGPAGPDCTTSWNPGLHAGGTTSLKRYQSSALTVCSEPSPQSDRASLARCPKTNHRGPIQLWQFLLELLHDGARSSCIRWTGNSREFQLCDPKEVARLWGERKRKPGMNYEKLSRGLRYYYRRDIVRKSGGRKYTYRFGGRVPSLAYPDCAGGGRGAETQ
# How it was run: as §1
# [7] = target: T5, ELF3 (Homo sapiens, UniProt P78545 1-371)
# T5 sequence: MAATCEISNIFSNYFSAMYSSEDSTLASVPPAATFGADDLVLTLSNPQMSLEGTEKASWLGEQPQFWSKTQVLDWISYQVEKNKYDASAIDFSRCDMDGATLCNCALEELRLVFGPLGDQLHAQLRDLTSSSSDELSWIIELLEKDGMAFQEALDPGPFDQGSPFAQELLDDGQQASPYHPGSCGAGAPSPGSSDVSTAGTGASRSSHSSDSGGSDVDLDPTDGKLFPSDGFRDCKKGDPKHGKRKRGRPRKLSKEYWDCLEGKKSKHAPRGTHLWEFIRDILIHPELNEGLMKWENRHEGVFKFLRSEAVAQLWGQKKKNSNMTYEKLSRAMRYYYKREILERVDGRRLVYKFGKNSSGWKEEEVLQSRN
# How it was run: as §1
# [8] = target: ETV1 (Homo sapiens, UniProt P50549 1-477)
# How it was run: as §1
# [9] = target: T6, ERF (Homo sapiens, UniProt P50548 1-548)
# T6 sequence: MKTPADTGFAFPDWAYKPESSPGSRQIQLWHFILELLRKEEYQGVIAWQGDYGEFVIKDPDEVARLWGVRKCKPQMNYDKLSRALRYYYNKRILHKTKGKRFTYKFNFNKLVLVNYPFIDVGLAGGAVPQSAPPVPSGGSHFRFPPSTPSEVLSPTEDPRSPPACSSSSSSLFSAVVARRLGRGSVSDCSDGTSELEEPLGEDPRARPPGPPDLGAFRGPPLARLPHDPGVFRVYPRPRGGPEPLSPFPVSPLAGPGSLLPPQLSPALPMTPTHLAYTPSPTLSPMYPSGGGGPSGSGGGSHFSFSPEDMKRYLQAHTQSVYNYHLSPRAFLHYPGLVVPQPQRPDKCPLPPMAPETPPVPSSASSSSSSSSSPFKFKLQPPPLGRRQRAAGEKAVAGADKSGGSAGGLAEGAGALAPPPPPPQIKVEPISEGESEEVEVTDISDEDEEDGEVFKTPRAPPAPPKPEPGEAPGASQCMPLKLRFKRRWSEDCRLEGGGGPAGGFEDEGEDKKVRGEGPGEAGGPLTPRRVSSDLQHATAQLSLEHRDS
# How it was run: as §1
# [10] = target: T7, ETV3L (Homo sapiens, UniProt Q6ZN32 1-361)
# T7 sequence: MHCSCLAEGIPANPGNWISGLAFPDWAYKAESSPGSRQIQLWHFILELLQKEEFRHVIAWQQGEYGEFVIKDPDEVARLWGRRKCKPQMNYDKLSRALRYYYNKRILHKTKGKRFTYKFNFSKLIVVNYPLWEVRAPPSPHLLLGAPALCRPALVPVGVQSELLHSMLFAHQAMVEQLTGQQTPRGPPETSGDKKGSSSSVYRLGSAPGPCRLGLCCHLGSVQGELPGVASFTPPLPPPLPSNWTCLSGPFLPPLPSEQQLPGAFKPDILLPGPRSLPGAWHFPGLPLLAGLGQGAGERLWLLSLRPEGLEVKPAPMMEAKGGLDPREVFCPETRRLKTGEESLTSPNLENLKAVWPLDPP
# How it was run: as §1
# [11] = target: T8, ETS2 (Homo sapiens, UniProt P15036 1-469)
# T8 sequence: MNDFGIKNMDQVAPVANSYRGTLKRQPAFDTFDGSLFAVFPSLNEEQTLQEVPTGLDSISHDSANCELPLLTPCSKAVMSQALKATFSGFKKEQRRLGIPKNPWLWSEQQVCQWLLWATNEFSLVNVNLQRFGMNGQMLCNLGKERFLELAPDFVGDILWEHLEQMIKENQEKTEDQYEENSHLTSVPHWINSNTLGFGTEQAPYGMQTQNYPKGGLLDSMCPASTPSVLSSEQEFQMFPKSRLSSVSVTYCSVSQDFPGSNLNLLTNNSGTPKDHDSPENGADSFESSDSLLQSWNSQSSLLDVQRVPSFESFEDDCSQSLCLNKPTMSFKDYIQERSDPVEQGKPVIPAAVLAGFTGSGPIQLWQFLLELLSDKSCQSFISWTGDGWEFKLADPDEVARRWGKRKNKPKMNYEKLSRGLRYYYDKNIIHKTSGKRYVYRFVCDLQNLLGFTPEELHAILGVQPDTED
# How it was run: as §1
# [12] = target: T9, SPDEF (Homo sapiens, UniProt O95238 1-335)
# T9 sequence: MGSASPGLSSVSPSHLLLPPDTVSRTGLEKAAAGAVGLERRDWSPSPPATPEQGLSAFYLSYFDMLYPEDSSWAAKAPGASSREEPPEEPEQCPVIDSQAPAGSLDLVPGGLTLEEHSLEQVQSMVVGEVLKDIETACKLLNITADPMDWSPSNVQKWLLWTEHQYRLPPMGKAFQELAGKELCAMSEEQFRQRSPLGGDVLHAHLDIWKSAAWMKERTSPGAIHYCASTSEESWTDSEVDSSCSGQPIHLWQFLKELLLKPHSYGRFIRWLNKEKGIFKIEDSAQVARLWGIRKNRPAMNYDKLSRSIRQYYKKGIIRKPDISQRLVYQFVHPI
# How it was run: as §1
# [13] = target: T10, ETV3 (Homo sapiens, UniProt P41162-2 1-143)
# T10 sequence: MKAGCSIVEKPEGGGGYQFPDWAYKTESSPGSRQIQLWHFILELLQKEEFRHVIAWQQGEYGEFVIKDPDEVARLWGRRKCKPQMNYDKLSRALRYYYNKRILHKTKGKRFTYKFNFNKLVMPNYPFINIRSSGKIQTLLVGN
# How it was run: as §1
# [14] = target: ETV6 (Homo sapiens, UniProt P41212 1-452)
# How it was run: as §1
# [15] = target: T11, ETV7 (Homo sapiens, UniProt Q9Y603 1-341)
# T11 sequence: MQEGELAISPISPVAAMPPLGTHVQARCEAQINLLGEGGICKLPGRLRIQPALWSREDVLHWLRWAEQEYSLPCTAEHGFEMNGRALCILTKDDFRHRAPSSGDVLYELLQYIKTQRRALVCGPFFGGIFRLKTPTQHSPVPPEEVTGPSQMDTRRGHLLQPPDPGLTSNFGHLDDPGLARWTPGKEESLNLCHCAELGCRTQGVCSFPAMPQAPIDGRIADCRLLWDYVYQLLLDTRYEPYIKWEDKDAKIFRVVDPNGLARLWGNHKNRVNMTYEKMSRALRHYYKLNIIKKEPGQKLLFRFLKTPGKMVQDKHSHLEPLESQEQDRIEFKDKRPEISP
# How it was run: as §1
# [16] = target: T12, ELF5 (Homo sapiens, UniProt Q9UKW6-2 1-255)
# T12 sequence: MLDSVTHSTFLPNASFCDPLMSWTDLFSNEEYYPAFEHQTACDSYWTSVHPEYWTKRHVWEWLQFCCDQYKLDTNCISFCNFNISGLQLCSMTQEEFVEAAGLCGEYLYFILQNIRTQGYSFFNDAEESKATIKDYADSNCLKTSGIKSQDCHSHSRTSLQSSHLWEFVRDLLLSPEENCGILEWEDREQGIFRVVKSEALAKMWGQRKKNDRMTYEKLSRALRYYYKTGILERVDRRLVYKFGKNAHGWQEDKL
# How it was run: as §1
# Chain of ETV1 (P50549 whole entry): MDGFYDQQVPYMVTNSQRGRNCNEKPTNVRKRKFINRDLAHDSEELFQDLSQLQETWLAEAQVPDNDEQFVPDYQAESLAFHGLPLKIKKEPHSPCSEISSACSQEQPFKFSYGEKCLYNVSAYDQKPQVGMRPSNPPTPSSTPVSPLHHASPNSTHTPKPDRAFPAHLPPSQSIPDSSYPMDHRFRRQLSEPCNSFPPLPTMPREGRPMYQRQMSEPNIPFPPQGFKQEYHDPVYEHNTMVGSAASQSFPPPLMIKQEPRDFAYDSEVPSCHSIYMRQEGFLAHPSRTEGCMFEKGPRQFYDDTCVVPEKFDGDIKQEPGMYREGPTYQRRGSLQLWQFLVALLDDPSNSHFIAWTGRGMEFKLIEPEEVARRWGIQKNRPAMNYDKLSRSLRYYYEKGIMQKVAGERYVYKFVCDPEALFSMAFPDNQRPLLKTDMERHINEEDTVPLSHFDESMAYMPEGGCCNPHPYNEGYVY
# Chain of ELF4 (Q99607 whole entry): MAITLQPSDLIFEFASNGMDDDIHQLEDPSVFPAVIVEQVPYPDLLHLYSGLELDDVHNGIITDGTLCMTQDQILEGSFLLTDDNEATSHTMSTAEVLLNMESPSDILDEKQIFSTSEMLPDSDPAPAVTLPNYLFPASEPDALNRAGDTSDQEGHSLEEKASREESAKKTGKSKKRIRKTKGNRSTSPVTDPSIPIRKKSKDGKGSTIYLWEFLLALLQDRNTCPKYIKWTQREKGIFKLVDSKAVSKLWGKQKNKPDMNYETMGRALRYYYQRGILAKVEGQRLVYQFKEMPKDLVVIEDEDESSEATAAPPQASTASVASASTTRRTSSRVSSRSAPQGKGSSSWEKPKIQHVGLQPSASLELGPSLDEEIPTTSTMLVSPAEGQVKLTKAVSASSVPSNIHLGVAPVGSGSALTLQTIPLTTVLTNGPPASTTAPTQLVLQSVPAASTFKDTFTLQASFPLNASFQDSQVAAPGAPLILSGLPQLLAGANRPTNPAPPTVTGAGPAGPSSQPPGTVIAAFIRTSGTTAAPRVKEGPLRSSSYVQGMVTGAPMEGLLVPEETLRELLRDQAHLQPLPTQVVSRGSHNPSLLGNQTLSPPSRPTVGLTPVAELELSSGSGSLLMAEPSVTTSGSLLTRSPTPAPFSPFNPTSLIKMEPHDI
# Chain of ETV5 (P41161 whole entry): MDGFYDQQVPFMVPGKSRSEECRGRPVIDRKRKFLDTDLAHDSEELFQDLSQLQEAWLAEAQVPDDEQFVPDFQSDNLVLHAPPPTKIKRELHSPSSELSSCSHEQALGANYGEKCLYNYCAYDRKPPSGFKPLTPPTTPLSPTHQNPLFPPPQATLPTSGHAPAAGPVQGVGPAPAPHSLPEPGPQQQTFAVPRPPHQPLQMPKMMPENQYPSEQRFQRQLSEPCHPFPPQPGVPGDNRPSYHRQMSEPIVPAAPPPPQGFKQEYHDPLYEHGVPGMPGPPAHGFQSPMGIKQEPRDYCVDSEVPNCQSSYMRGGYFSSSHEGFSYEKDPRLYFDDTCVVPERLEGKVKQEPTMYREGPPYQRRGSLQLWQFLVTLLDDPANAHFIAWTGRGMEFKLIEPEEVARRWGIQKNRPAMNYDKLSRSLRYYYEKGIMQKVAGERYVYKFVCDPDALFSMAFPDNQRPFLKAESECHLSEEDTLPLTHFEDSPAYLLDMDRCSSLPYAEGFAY
# Chain of ETV6 (P41212 whole entry): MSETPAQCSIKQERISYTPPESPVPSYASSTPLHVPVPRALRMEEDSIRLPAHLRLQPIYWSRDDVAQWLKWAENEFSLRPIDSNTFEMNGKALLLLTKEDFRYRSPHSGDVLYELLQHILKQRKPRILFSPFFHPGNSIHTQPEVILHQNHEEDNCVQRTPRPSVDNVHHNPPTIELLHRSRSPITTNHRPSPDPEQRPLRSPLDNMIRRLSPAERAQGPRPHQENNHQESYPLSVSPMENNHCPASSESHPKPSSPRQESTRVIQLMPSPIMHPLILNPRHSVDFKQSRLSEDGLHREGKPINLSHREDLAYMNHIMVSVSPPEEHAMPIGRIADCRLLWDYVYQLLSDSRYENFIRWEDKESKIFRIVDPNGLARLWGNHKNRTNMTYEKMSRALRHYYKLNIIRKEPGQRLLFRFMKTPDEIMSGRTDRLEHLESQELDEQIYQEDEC
Sequence,binding signal [1],binding signal [2],binding signal [3],binding signal [4],binding signal [5],binding signal [6],binding signal [7],binding signal [8],binding signal [9],binding signal [10],binding signal [11],binding signal [12],binding signal [13],binding signal [14],binding signal [15],binding signal [16]
TGTGCA,"1.1 fold enrichment (6-mer frequency, TF over GST control)","1.15 fold enrichment (6-mer frequency, TF over GST control)","1.38 fold enrichment (6-mer frequency, TF over GST control)","1.11 fold enrichment (6-mer frequency, TF over GST control)","1.09 fold enrichment (6-mer frequency, TF over GST control)","1.01 fold enrichment (6-mer frequency, TF over GST control)","1.09 fold enrichment (6-mer frequency, TF over GST control)","1.05 fold enrichment (6-mer frequency, TF over GST control)","1.21 fold enrichment (6-mer frequency, TF over GST control)","1.06 fold enrichment (6-mer frequency, TF over GST control)","1.16 fold enrichment (6-mer frequency, TF over GST control)","1.14 fold enrichment (6-mer frequency, TF over GST control)","1.08 fold enrichment (6-mer frequency, TF over GST control)","1 fold enrichment (6-mer frequency, TF over GST control)",,
TGCTGT,"1.01 fold enrichment (6-mer frequency, TF over GST control)","1.06 fold enrichment (6-mer frequency, TF over GST control)","1.18 fold enrichment (6-mer frequency, TF over GST control)","1.06 fold enrichment (6-mer frequency, TF over GST control)","1.19 fold enrichment (6-mer frequency, TF over GST control)","1.15 fold enrichment (6-mer frequency, TF over GST control)","1.12 fold enrichment (6-mer frequency, TF over GST control)","1.17 fold enrichment (6-mer frequency, TF over GST control)","1.08 fold enrichment (6-mer frequency, TF over GST control)",,"1.15 fold enrichment (6-mer frequency, TF over GST control)",,,"1.03 fold enrichment (6-mer frequency, TF over GST control)","1.13 fold enrichment (6-mer frequency, TF over GST control)",
TAGGTC,,"1.06 fold enrichment (6-mer frequency, TF over GST control)","1.11 fold enrichment (6-mer frequency, TF over GST control)","1.02 fold enrichment (6-mer frequency, TF over GST control)","1.11 fold enrichment (6-mer frequency, TF over GST control)","1.14 fold enrichment (6-mer frequency, TF over GST control)","1.06 fold enrichment (6-mer frequency, TF over GST control)","1.01 fold enrichment (6-mer frequency, TF over GST control)","1.01 fold enrichment (6-mer frequency, TF over GST control)","1.02 fold enrichment (6-mer frequency, TF over GST control)",,"1.05 fold enrichment (6-mer frequency, TF over GST control)","1.04 fold enrichment (6-mer frequency, TF over GST control)",,"1.11 fold enrichment (6-mer frequency, TF over GST control)","1.02 fold enrichment (6-mer frequency, TF over GST control)"

# Reference: article PMC7862700, “An all-to-all approach to the identification of sequence-specific readers for epigenetic DNA modifications on cytosine”
